Eight compounds from PubChem BioAssay (Tox21) can be followed below.

Values joined by “and” are separate entries in the source; they are usually repeats but may differ in a detail not shown here. Equal entries are not always repeated. Results filed as inconclusive are left out. Where a structure was tested more than once in an assay, its records may differ in their call. Active and inactive are the calls of the source. The call rests on the fitted dose curve; in most records, active means well fitted curve in the direction sought with a large enough effect in the repeat runs; inconclusive means weak or mixed curves; inactive means no such curve, though single readings can be large; an effect the other way counts as inactive or inconclusive.

A short description of test [1]: Human pregnane X receptor (PXR) small molecule agonists, qHTS cell viability counter screen (AID 1346977). Further: nearly all actives have a fitted effect of over 50% in size. Further: potency means the concentration at half of the fitted maximal effect. In short, it runs like this: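 Viability counter screen: CellTiter-Fluor signal in PXR-Luc HepG2 cells, 24hr compound exposure, 37C, 5% CO2.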
For orientation: In qHTS, concentration-response curves come from the screen itself.

A short description of test [2]: Caspase-3/7 induction in HepG2 cells by small molecules, qHTS assay (AID 1346978). Further: nearly all actives have a fitted effect of over 15% in size. In outline: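 Wild-type HepG2 cells (2,000/well) were settled 5 h at 37 C, 5% CO2, then exposed to compounds in DMSO for 17 h. Caspase-3/7 activity was read by luminescence 30 min after adding Caspase-Glo 3/7 reagent at room temperature.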
Test [3] in a line: Caspase-3/7 induction in CHO-K1 cells by small molecules, qHTS cell viability counter screen (AID 1346979). Further: nearly all actives have a fitted effect of over 35% in size. Further: potency means the concentration at half of the fitted maximal effect. In short, it runs like this: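 Viability readout by fluorescence (CellTiter-Fluor) on wild-type CHO-K1 cells exposed for 16hr at 37C and 5% CO2 to compounds delivered in DMSO; reagent incubated 1hr before reading.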
Test [4] is described as follows: Caspase-3/7 induction in CHO-K1 cells by small molecules, qHTS assay (AID 1346980). Further: nearly all actives have a fitted effect of over 15% in size. In outline:
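Wild-type cells were seeded at 1,500 per well and settled 5 hr at 37 C, 5% CO2, then exposed to DMSO-dissolved compounds for 17 hr. Caspase-Glo 3/7 reagent was added, and luminescence was read after 30min at room temperature.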

Test [5] in a line: Caspase-3/7 induction in HepG2 cells by small molecules, qHTS cell viability counter screen (AID 1346981). Further: nearly all actives have a fitted effect of over 30% in size. Further: potency means the concentration at half of the fitted maximal effect. In outline:
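Cell viability is measured as a cytotoxicity counter screen alongside the Caspase-Glo 3/7 readout in identical wells. Wild-type HepG2 cells are treated with test compounds for 16 hr at 37 C before CellTiter-Fluor addition and a 1-hr incubation.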

The target of test [6] is Nuclear receptor subfamily 1 group I member 2 (Homo sapiens) (UniProt O75469). As to the kind of experiment: Human pregnane X receptor (PXR) small molecule agonists, qHTS assay (AID 1346982). Further: nearly all actives have a fitted effect of over 35% in size. Further: potency means the concentration at half of the fitted maximal effect. In outline: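 Cells: HepG2 stably carrying PXR-Luc. Medium held 5% charcoal-stripped FBS. Compounds in DMSO added after 5 hr plating, incubated 24 hr, then luminescence quantified with ONE-Glo.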
Sequence of Nuclear receptor subfamily 1 group I member 2 (Homo sapiens) (O75469 whole entry, looked up): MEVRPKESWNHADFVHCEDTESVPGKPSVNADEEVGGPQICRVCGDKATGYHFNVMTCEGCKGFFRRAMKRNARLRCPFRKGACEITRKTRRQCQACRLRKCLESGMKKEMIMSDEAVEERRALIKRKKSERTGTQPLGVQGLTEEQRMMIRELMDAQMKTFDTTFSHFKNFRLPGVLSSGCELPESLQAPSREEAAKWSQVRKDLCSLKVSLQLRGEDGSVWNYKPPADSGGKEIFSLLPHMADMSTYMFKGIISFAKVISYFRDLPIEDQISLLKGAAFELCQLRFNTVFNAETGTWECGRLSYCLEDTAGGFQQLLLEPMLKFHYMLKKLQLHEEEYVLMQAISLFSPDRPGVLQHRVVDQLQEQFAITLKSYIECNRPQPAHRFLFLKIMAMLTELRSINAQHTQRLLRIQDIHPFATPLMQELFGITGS

The target in test [7] is Cytochrome P450 2C19 (Homo sapiens) (UniProt P33261). As to the kind of experiment: Cytochrome P450 Family 2 Subfamily C Member 19 (CYP2C19) small molecule antagonists: luciferase reporter qHTS assay (AID 1671197). Further: nearly all actives have a fitted effect of over 65% in size. Further: potency means the concentration at half of the fitted maximal effect. In short, it runs like this: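 CYP2C19 P450-Glo, 1536-well qHTS. Cpd + enzyme/proluciferin substrate 10 min RT; + NADPH regen, 37C 1 h; stop with luciferin detection reagent, 20 min RT, luminescence (RLU). Pos ctrl ketoconazole.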
Sequence of Cytochrome P450 2C19 (Homo sapiens) (P33261 whole entry, looked up): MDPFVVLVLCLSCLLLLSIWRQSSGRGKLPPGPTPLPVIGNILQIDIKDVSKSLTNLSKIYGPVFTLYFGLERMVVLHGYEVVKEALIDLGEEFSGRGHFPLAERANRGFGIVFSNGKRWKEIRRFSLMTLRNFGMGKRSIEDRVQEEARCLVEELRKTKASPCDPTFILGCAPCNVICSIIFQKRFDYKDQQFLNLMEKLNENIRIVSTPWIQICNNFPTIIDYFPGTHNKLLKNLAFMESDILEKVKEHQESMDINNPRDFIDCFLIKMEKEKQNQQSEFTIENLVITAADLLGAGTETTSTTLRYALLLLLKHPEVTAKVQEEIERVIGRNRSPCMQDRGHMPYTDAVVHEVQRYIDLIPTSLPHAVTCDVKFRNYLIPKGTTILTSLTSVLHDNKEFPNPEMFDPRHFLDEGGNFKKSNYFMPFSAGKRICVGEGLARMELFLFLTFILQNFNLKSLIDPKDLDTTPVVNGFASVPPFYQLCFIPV
A general note: In a reporter assay the amount or activity of a reporter protein is the signal.

Test [8] has as its target Cytochrome P450 2C9 (Homo sapiens) (UniProt P11712). As to the kind of experiment: Cytochrome P450 Family 2 Subfamily C Member 9 (CYP2C9) small molecule antagonists: luciferase reporter qHTS assay (AID 1671198). Further: nearly all actives have a fitted effect of over 50% in size. Further: potency means the concentration at half of the fitted maximal effect. In outline: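 CYP2C9 activity was measured with a P450-Glo proluciferin substrate. Enzyme–substrate mix was held with compound for 10 min at room temperature, then NADPH regeneration solution was added for 1 h at 37C. Luciferin product was read as luminescence.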

The target in test [9] is Cytochrome P450 1A2 (Homo sapiens) (UniProt P05177). As to the kind of experiment: Cytochrome P450 Family 1 Subfamily A Member 2 (CYP1A2) small molecule antagonists: luciferase reporter qHTS assay (AID 1671199). Further: nearly all actives have a fitted effect of over 50% in size. Further: potency means the concentration at half of the fitted maximal effect. In short, it runs like this:
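Compounds were incubated with CYP1A2 and a luminogenic proluciferin substrate for 10 min at room temperature before the reaction was started with NADPH regeneration solution. After 1 h, detection reagent was added and light output, proportional to CYP activity, was recorded.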

Test [10] deals with Voltage-gated inwardly rectifying potassium channel KCNH2 (Homo sapiens) (UniProt Q12809). Briefly: Human Ether-a-go-go-Related Gene (hERG) channel small molecule antagonists: fluorescence cell-based qHTS assay (AID 1671200).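 Further: hERG-expressing U2OS cells given a thallium stimulus after FluxOR II dye loading; series mostly up to about 77 µM; nearly all actives have a fitted effect of over 50% in size.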 In short, it runs like this: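 Thallium served as the potassium surrogate; its influx into dye-loaded U2OS cells carrying the channel was measured by fluorescence over 2 min.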
Sequence of Voltage-gated inwardly rectifying potassium channel KCNH2 (Homo sapiens) (Q12809 whole entry, looked up): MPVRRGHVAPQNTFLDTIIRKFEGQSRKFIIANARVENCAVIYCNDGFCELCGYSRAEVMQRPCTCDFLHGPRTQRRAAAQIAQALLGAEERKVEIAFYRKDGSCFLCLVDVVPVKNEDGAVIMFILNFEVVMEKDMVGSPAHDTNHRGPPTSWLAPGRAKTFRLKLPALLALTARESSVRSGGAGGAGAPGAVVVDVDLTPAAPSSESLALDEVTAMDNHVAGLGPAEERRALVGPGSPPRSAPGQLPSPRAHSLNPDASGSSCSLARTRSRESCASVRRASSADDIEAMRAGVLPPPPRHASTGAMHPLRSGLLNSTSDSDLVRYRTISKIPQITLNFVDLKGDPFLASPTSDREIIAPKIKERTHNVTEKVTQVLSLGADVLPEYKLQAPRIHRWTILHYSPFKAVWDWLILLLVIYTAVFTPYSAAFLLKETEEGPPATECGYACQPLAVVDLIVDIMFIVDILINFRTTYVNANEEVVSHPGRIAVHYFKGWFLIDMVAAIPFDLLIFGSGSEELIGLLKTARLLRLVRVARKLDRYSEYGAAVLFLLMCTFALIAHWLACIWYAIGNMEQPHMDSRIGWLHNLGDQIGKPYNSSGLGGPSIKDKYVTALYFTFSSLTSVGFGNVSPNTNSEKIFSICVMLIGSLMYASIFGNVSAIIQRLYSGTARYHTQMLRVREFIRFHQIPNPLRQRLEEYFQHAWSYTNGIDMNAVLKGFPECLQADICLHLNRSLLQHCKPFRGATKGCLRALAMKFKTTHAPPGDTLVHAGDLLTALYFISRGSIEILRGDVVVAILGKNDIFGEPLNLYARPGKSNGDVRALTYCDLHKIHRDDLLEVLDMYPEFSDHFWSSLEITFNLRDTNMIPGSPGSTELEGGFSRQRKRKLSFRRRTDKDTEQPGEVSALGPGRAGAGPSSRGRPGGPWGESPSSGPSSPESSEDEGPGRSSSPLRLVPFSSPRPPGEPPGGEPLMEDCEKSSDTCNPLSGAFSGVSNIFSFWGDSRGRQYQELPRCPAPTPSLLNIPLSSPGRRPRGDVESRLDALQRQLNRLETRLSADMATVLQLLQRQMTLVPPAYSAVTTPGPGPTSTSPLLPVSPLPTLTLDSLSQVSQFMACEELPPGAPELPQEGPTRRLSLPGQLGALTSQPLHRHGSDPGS
Background: The hERG channel carries a current that helps repolarise heart muscle cells.

Test [11] deals with Cytochrome P450 3A4 (Homo sapiens) (UniProt P08684). Briefly: Cytochrome P450 Family 3 Subfamily A Member 4 (CYP3A4) small molecule antagonists: luciferase reporter qHTS assay (AID 1671201). Further: nearly all actives have a fitted effect of over 50% in size. Further: potency means the concentration at half of the fitted maximal effect. In short, it runs like this: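 Relative luminescence units after 20 min with luciferin detection reagent served as read-out. Beforehand, CYP3A4 turned over a proluciferin substrate for 1 h at room temperature with NADPH regeneration, following 10 min compound preincubation.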
Sequence of Cytochrome P450 3A4 (Homo sapiens) (P08684 whole entry, looked up): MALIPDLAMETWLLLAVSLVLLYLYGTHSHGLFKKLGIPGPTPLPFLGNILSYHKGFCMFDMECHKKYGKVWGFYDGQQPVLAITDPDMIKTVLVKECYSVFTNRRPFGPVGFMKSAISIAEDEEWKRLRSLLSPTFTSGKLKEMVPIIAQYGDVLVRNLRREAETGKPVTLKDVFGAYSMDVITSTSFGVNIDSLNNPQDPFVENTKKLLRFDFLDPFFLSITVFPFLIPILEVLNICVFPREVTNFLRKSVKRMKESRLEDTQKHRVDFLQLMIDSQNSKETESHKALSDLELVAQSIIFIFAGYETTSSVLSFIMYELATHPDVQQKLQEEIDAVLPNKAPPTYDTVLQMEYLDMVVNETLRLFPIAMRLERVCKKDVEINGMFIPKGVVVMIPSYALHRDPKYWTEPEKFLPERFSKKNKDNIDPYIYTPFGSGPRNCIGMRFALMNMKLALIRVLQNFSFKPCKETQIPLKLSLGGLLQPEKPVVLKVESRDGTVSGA

Test [12] has as its target Nuclear receptor subfamily 1 group I member 2 (Rattus norvegicus) (UniProt Q9R1A7). As to the kind of experiment: Rat pregnane X receptor (rPXR) activation by small molecules, qHTS assay (AID 1346983). Further: nearly all actives have a fitted effect of over 20% in size. As to conditions: rPXR luciferase reporter cells, One-Glo luminescence, 24 h; max activation: stronger effect = higher value. In short, it runs like this: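 Cell-based rPXR luciferase reporter assay, 2,000 cells per well, rested 5hr at 37 C before compound addition in DMSO, then 24 hr at 37 C. One-Glo reagent was added and luminescence read after 30 min at room temperature.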

The target of test [13] is Nuclear receptor subfamily 1 group I member 2 (Homo sapiens) (UniProt O75469). Briefly: CYP3A4 induction through human pregnane X receptor (PXR) by small molecules, qHTS assay (AID 1346984). Further: nearly all actives have a fitted effect of over 40% in size. In outline:
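Quantitative HTS in DPX-2 cells, i.e. HepG2 transfected with PXR response element and CYP3A4-promoter luciferase. Compounds in DMSO incubated 24hr at 37C; then P450-Glo CYP3A4 substrate, 3uM final, 3hr; One-Glo luminescence.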

The target is the same in test [14]. Briefly: Human pregnane X receptor (PXR) activation by small molecules, qHTS assay (AID 1346985). Further: nearly all actives have a fitted effect of over 40% in size. In short, it runs like this:
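DPX-2 cells (HepG2 co-transfected with a PXR response element and a CYP3A4-promoter luciferase construct) were seeded at 2,000 per well, rested 5 hr at 37C, then exposed to DMSO-dissolved compounds for 24 hr. Activation was read as luciferase luminescence.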

For test [15], the target named is Cytochrome P450 2D6 (Homo sapiens) (UniProt P10635). Briefly: Cytochrome P450 Family 2 Subfamily D Member 6 (CYP2D6) small molecule antagonists: luciferase reporter qHTS assay (AID 1671196). Further: nearly all actives have a fitted effect of over 50% in size. Further: potency means the concentration at half of the fitted maximal effect. In outline:
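Enzyme and proluciferin substrate were first combined with test chemical for 10 min at room temperature. Adding NADPH regeneration solution started a 1 h reaction, stopped with luciferin detection reagent and read by luminescence 20 min later.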
On the % scale 0 is the no-effect control and ±100 the full control effect.

Sequence of Cytochrome P450 2D6 (Homo sapiens) (P10635 whole entry, looked up): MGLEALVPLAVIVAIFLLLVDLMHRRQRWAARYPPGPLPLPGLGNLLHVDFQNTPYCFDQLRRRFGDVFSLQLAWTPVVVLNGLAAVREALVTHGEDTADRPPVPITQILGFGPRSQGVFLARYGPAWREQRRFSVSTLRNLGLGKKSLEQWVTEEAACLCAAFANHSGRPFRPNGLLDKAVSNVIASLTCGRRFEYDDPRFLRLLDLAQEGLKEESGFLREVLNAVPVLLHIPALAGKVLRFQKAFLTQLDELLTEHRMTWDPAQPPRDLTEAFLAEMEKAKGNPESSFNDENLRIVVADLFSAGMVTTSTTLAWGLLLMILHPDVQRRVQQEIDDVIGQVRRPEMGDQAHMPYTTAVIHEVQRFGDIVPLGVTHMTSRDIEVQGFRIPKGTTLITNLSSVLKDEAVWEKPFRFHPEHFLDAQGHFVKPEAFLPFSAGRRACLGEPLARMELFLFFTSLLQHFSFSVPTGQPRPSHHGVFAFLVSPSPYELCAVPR
Sequence of Cytochrome P450 1A2 (Homo sapiens) (P05177 whole entry, looked up): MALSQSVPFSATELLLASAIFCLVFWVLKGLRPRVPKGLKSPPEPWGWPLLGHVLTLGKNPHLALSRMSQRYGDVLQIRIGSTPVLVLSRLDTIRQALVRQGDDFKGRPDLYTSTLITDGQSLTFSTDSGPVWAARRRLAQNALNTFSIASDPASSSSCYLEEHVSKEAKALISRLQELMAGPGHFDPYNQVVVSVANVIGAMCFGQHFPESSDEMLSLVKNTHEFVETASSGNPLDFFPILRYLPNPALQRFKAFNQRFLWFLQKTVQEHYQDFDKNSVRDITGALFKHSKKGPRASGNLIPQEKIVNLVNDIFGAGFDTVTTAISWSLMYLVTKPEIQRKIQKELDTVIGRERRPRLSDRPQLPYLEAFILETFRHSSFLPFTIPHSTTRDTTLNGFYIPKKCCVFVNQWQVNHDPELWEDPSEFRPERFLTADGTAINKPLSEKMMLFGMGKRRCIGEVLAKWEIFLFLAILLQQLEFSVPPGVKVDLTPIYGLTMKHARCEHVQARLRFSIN
Sequence of Cytochrome P450 2C9 (Homo sapiens) (P11712 whole entry, looked up): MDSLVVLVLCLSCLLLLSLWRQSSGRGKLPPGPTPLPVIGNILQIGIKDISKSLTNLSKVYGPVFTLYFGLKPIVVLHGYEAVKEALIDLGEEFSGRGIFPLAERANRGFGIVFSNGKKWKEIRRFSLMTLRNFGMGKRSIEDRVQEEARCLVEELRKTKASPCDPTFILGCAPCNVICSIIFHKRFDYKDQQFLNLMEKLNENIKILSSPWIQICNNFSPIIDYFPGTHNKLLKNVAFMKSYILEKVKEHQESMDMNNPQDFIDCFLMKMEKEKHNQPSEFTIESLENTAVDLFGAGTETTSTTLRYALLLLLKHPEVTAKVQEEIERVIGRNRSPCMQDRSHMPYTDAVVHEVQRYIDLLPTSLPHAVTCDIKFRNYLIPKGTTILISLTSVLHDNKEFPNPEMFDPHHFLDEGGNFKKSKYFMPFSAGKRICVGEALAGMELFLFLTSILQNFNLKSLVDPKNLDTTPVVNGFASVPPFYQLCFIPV
Sequence of Nuclear receptor subfamily 1 group I member 2 (Rattus norvegicus) (Q9R1A7 whole entry, looked up): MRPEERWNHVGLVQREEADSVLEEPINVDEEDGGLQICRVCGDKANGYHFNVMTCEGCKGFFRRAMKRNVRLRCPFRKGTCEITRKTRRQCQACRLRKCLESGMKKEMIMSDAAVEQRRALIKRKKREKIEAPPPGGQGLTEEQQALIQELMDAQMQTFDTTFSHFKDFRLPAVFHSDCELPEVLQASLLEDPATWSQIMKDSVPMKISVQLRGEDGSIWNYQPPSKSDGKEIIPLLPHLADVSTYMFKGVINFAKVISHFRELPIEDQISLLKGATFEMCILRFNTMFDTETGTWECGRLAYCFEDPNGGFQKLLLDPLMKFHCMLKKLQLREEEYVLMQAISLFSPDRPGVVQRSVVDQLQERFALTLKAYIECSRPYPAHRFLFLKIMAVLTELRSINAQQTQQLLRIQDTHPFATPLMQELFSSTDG

`Cc1ccc(C)c(O)c1`: the Potency result in test [1], in [2], in [3], in [4], in test [5] and in test [6] was “inactive” throughout. Further, the Potency entry in [8], in test [10] and in [11] was “inactive” each time. In addition, the Potency in [7] was 30.9 µM (active) and inactive; in test [9] it was 30.9 µM (active) and 41.1 µM (active).

As to `CC/C=C\C/C=C\C/C=C\CCCCCCCC(=O)O`, the Potency result in test [2], in [4], in [5], in [13], in test [14] and in test [9] was “inactive” each time. For the same compound, the Potency entry in test [10] was “inactive”. Also, the Potency entry was “inactive and 61.1 µM (active)” in [3]; “inactive and 61.1 µM (active)” in test [6]; 19.8 µM (active) in [15]; 31.4 µM (active) in [7]; 35.3 µM (active) and 39.9 µM (active) in [8]; “inactive and 39.9 µM (active)” in [11]. In addition, the max activation in [12] was -1.32% (inactive).

For the compound `CCC(=O)O[C@H]1[C@H](O[C@@H]2[C@@H](C)[C@H](O[C@H]3C[C@@](C)(OC)[C@@H](O)[C@H](C)O3)[C@@H](C)C(=O)O[C@H](CC)[C@@](C)(O)[C@H](O)[C@@H](C)C(=O)[C@H](C)C[C@@]2(C)O)O[C@H](C)C[C@@H]1N(C)C`, the Potency in test [1] is 36.1 µM (active) and inactive; in test [6] it was 9.07 µM (active) and inactive; in test [7], 47.1 µM (active) and inactive; in [8], 37.4 µM (active) and inactive; in test [11], 265 nM (active) and 2.75 µM (active). Besides, the Potency result in test [2], in [3], in test [4], in [5], in test [9] and in test [10] was “inactive” each time.

With `CC(C)(Oc1ccc(Cl)cc1)C(=O)O`, the Potency result in [1], in test [2], in test [3], in test [4], in test [5] and in [6] was “inactive” throughout. Besides, the Potency result in test [10] was “inactive”.

For the compound `OC[C@H]1O[C@@H]2O[C@H]3[C@H](O)[C@@H](O)[C@@H](O[C@H]4[C@H](O)[C@@H](O)[C@@H](O[C@H]5[C@H](O)[C@@H](O)[C@@H](O[C@H]6[C@H](O)[C@@H](O)[C@@H](O[C@H]7[C@H](O)[C@@H](O)[C@@H](O[C@H]1[C@H](O)[C@H]2O)O[C@@H]7CO)O[C@@H]6CO)O[C@@H]5CO)O[C@@H]4CO)O[C@@H]3CO`, the Potency entry in test [2], in test [3], in test [4], in test [5], in [6] and in test [13] was “inactive” throughout. The Potency result in test [14], in test [15], in test [7], in test [9], in test [10] and in [11] was “inactive” throughout. Besides, the max activation in [12] is -2.41% (inactive). For the same compound, in [8], the Potency entry is “inactive and 3.76 µM (active)”.

Turning to `Nc1ccc(O)c(N)c1`, the Potency in [1] is 44.7 µM (active); in test [3], 60.7 µM (active) and 30.6 µM (active); in test [5], 54.1 µM (active) and 48.6 µM (active); in [7], 35.3 µM (active) and 35.6 µM (active); in [8] it was 35.3 µM (active) and 71 µM (active); in [11], 63.3 µM (active). Also, the Potency result in test [2], in [4], in test [6] and in test [10] was “inactive” in each case.

On to `O=C(O)c1ccc(O)cc1`, for which the Potency result in [1], in test [2], in test [3], in test [4], in [5] and in test [6] was “inactive” in each case. The Potency result in [15], in test [7], in test [8], in test [9], in test [10] and in [11] was “inactive” in each case.

For `COc1ccc(C(=O)c2ccccc2O)c(O)c1`, the Potency entry in test [1], in test [2], in test [3], in [4], in test [5] and in [10] was “inactive” each time.
